Bioassay records (PubChem)
An excerpt weighted towards active compounds, which were near 5.3% of everything screened.
VACV mCherry inh – inhibitors of vaccinia virus infection (mCherry reporter signal); Vaccinia virus mCherry reporter infection, fluorescence; Potency, µM (top dose mostly 36.5 µM), without a hit: at the highest dose activity change, negative = inhibition, most hits filed as inhibitors; 0.63% of 310,000 active; calls by dose curve; tested in A549 cells; note: nearly all actives have a fitted effect of over 35% in size
FMDV antiviral – foot and mouth disease virus antiviral activity; FMDV antiviral cell-based qHTS; AID 1159524; Potency, µM (doses to about 57.9 µM), for inactives: at the highest dose activity change, negative = inhibition, hits mostly inhibitors; 1.2% of 410,000 active; calls by dose curve; tested in HEK293T cells; note: read-out not given here; nearly all actives have a fitted effect of over 45% in size
Vaccinia Venus – vaccinia inhibition (Venus reporter) | Potency, µM (top dose mostly 36.5 µM), for the others: at the highest dose activity change, negative = inhibition, usual class: inhibitors | 0.46% of 330,000 active | Vaccinia virus Venus reporter expression, fluorescence; calls by dose curve; tested in A549 cells; note: nearly all actives have a fitted effect of over 30% in size
MARV entry inh – blocks Marburg virus binding to or entry into cells; Marburg virus pseudotyped entry inhibition, cell reporter; Potency, µM (doses to about 37.8 µM), for the others: at the highest dose activity change, negative = inhibition, usual class: inhibitors; 1.8% of 300,000 active; calls by dose curve; tested in HEK293 cells
Lassa entry inh – blocks Lassa virus binding to or entry into cells; Lassa virus pseudotype entry inhibition, cell reporter; Potency, µM (highest dose often 37.9 µM), inactives show top-dose activity change, negative = inhibition, most hits filed as inhibitors; 1.2% of 300,000 active; calls by dose curve; tested in HEK293 cells; note: nearly all actives have a fitted effect of over 50% in size
HCV inh – inhibitors of hepatitis C virus infection. Huh7.5.1 HCVcc-Cre infection, luciferase reporter, 44 h. Potency, µM (titrated, usually from 41.8 µM), without a hit: top-dose activity change, negative = inhibition, hits mostly inhibitors. 3.4% of 340,000 active; active = well fitted inhibition curve with a large enough effect; inconclusive = small, poorly fitted or top-dose-only effect, or another doubt; inactive = no such curve, though single readings can be large or run the other way
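Reporter virus HCVcc-Cre (~0.5 moi) infects cells exposed to compound; seeding density 1,000 cells/well with 4 h settling beforehand. Luminescence, 15 sec read, taken 44 h post-infection following a 15 min RT substrate incubation.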
An asterisk follows results filed as active; i = inactive; ? = inconclusive; · = not tested or not shown; [ ] = another dose, or the depositor's remark. % is set by controls: 0 for no effect and ±100 for the full control effect; potency is the fitted concentration of half-maximal effect.

SMILES	VACV mCherry inh	FMDV antiviral	Vaccinia Venus	MARV entry inh	Lassa entry inh	HCV inh
COc1cc2ccccc2cc1C(=O)Nc1ccc(N2CCN(C)CC2)cc1	·	30.1%	·	?	?	12.6µM*
Cc1c(NS(=O)(=O)c2cc(C(=O)NC(C)c3ccccc3)ccc2Cl)c(=O)n(-c2ccccc2)n1C (centres undefined)	-10.4%	-5.2%	-22.8%	-7.0%	2.7%	25.5%
CCCOc1ccc(/C(O)=C2\C(=O)C(=O)N(CCN(C)C)[C@H]2c2ccncc2)cc1	·	·	·	20.1%	·	·
CC1(C)Cc2c(c(-c3ccco3)nc3sc4c(NCCO)ncnc4c23)CO1	·	-29.3%	·	·	·	12.6µM*
CCn1c(=O)c2cc(C(=O)NCCCOC)sc2c2ccccc21	-19.9%	-1.8%	-18.9%	-14.4%[46.1 µM]	-36.8%[46.1 µM]	?
CC[C@@H]1CN2CCc3cc(OC)c(OC)cc3[C@H]2C[C@@H]1C[C@H]1NCCc2cc(OC)c(OC)cc21	·	·	·	0.326µM*	·	·
CCOC(=O)c1c(C)nc2sc(C(=O)Nc3ccc(C(C)=O)cc3)c(N)c2c1-c1ccc(OC)cc1	·	?	?	2.82µM*	?	?
CCN(CC)c1ccc2cc(-c3nc4ccccc4[nH]3)c(=O)oc2c1	2.4%	4.47µM*	2.5%	?	?	?
Cc1cc(NC(=O)CSc2nc3c(c(=O)n(C)c(=O)n3C)n2C(C)C)no1	-15.9%	-24.6%	-4.1%	0.8%	-23.6%	-0.1%
Cc1ccccc1NC(=O)c1sc2nc(N3CCOCC3)c3c(c2c1N)CC(C)(C)OC3	-16.1%	0.0%	-13.8%	24.0%[46.1 µM]	-4.4%[46.1 µM]	·
COc1ccccc1/C=C1\Cc2ccccc2C1=O	-4.5%	49.5%	-12.7%	·	·	-27.6%
Cc1cc(F)ccc1C(O)c1ncc(-c2cccc3ccccc23)[nH]1 (centres undefined)	8.5%	11.0%	-1.0%	·	·	·
C=CC[C@@H](CC(=O)N(CCO)Cc1ccccc1)C(=O)NCCOC(=O)[C@@H](CC=C)Cc1ccc(F)cc1	?	?	-19.1%	·	·	?
O=C(c1ccc(Cl)cc1)C(CN1CCCCC1)c1ccccc1 (centres undefined)	?	14.1µM*	11.2µM*	?	?	15.8µM*
CCCCN(CC)CCCn1cnc2c([nH]c3ccc(Cl)cc32)c1=O	0.9%	-8.5%	-1.6%	?	28.0%[46.1 µM]	·
CC(NC(=O)c1ccc2c(c1)C(=O)N(Cc1cccnc1)C2=O)c1ccccc1 (centres undefined)	-1.7%	-16.0%	-12.0%	21.7%	18.0%	·
CCOc1cc(C(=O)N2CC(=O)Nc3ccc(C)cc3C2c2ccccc2)cc(OCC)c1OCC (centres undefined)	i	-8.8%	-6.5%	?	21.2%[46.1 µM]	·
COc1cccc(-c2ccc(O)c(CNCc3cccc4ccccc34)c2)n1	i	-5.4%	-11.9%	·	·	·
CCN(CC)CCN1C(=O)C(=O)/C(=C(/O)c2c(C)[nH]c(C(=O)OC)c2C)[C@@H]1c1ccc(OC)cc1	·	·	·	21.5%	·	·
CCN(CC)S(=O)(=O)c1ccc(N2CCN(c3ccccc3OC)CC2)c(N)c1	?	22.4µM*	-14.5%	?	?	?
Nc1nc(N)c2c(ccc3c2ccn3Cc2cccc([N+](=O)[O-])c2)n1	0.355µM*	?	11.2µM*	·	·	·
CC(C)Sc1nc2c(c(=O)[nH]c(=O)n2C)n1Cc1ccc(Cl)cc1	·	-19.3%	-11.5%	-22.0%	?	?
O=C1S/C(=C\C=C\c2ccco2)C(=O)N1c1ccc(O)cc1	i	?	-14.3%	20.6µM*	?	?
Cc1cccnc1Nc1nc(-c2ccccc2)cs1	·	8.3%	·	·	·	15.8µM*
O=C(NCc1ccccn1)c1cnn(-c2nccc(-c3cc4ccccc4o3)n2)c1C1CC1	-9.5%	-3.4%	-7.3%	·	·	·
CCc1ccc(C(=O)NNc2ccccc2F)cc1	?	66.3%	-2.7%	4.47µM*	?	-2.0%
